Compounds without any hit were thinned out: in the full panel of roughly 83,000, 20% have a hit.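 How to read the values: 0–100, growth inhibition (40 = 60% inhibited); 0, no net growth; -100 to 0, cell death (-40 = 40% of starting cells died; -100 = all dead).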 Values without a mark were called inactive. Activity calls are given as the source filed them. Rule for the calls: active = growth percent below 10; inactive = the rest.

The test system of this test is MDA-MB-468 breast. Description: NCI-60 one-dose screen, 48 h (100 = growth as untreated, 0 = no growth, -100 = all killed). The settings on record: 10 µM unless noted.
Turning to `C/C(=C(/C)C1CC1CCN(C(=O)c1ccc([N+](=O)[O-])cc1)S(=O)(=O)c1ccc(C)cc1)C1CCCCC1` (stereo not given), the growth was 82.5%.
In the case of `Cc1ccc(C(NC(=O)c2ccccc2)c2ccc3cccnc3c2O)cc1` (stereo not given), the growth is -26.6% (active).
On to `C=CCn1c(SCC(=O)Nc2ccc(C(=O)/C=C/c3ccc(Br)cc3)cc2)nnc1-c1c[nH]c2ccccc12`, for which the growth is 85.8%.
In the case of `Cc1c2ccccc2c(C)c2c1ccc1ccccc12`, the growth is 20.5%.
On to `O=c1cc(-c2ccccc2)nc2sc(-c3c[nH]c4ccc(F)cc34)nn12`, for which the growth was 67.4%.
For the compound `CC1=C(/C=C/C(C)=C/C=C/C(C)=C/CO)C(C)(C)CCC1`, the growth was 103%.
For the compound `O=C1c2ccccc2NC(c2cn(-c3ccccc3)nc2-c2cccnc2)N1Cc1ccccc1` (stereo not given), the growth was 102%.
For the compound `COc1cccc(-c2nc3sccn3c2-c2ccnc(NCCNS(=O)(=O)c3ccc(C(F)(F)F)cc3)c2)c1`, the growth is 41.7%.
Regarding `Nc1nc(Cl)c2[nH]cnc2n1`, the growth was 94.7%.
With `O=C(Nc1nc2ccccc2s1)c1ccc(F)cc1`, the growth was 94.1%.
For the compound `CCN1C(=O)N[C@H]2[C@@H]3NC(=O)c4ccc(Cl)n4[C@@H]3C[C@]21O`, the growth was -6.44% (active).
With `Cc1ccc(S(=O)(=O)n2cc(C(=O)C(=O)Nc3ccncc3)c3ccccc32)cc1`, the growth is 1.96% (active).
For the compound `CCN(CC)CCC(=O)c1ccc(OC)c2ccccc12`, the growth is 49.7%.
`Cc1[nH]c(=O)[nH]c(=O)c1Br`: the growth was 107%.
`CC(C)NC1CCC(Nc2ccnc3cc(Cl)ccc23)CC1` (stereo not given): the growth is 62.3%.

The record behind these values is PubChem BioAssay (NCI).
